Here are results for eleven compounds from PubChem BioAssay (Tox21).

Assay [1] can be described thus: qHTS assay to identify small molecule agonists of the RXR signaling pathway - cell viability counter screen (AID 1159529). Also: nearly all actives have a fitted effect of over 50% in size. Also: potency is read from the fitted curve at half-maximal effect. An outline of the steps: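 In this parallel viability measure, GeneBLAzer RXR-alpha HEK 293T cells (2% charcoal-stripped FBS) were given a 5 hr preincubation, treated with compounds 16 hr at 37 C, and read by CellTiter-Glo luminescence.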
For orientation: In qHTS, concentration-response curves come from the screen itself.

A short description of assay [2]: qHTS assay to identify small molecule antagonists of the retinoid acid receptor (RAR) signaling pathway - cell viability counter screen (AID 1159551). Also: nearly all actives have a fitted effect of over 35% in size. The method in brief: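 Luminescent ATP quantitation (CellTiter-Glo) gave cell viability in C3RL4 cells exposed to test chemicals for 6 h at 37 C alongside 1 uM final retinol.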
The target in assay [3] is Luciferin 4-monooxygenase (Photinus pyralis) (UniProt P08659). Briefly: qHTS assay to identify small molecule inhibitors of firefly luciferase (AID 1224835). Also: nearly all actives have a fitted effect of over 25% in size. An outline of the steps:
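Quantitative HTS format; KM concentrations of both substrates. Purified P. pyralis FLuc activity quantified from luminescence images.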

The nature of assay [4]: qHTS assay to identify small molecule agonists of the constitutive androstane receptor (CAR) signaling pathway - cell viability counter screen (AID 1224836). Also: nearly all actives have a fitted effect of over 45% in size. Also: potency is read from the fitted curve at half-maximal effect. The method in brief: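 Using CellTiter-Fluor, viability of HepG2 cells harbouring hCAR and CYP2B6-2.2kb was measured following 23 h incubation with a 15-concentration compound series plus PK11195 (0.75 uM final).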
Assay [5] can be described thus: qHTS assay to identify small molecule antagonists of the constitutive androstane receptor (CAR) signaling pathway - cell viability counter screen (AID 1224837). Also: nearly all actives have a fitted effect of over 45% in size. The method in brief:
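HepG2-CYP2B6-hCAR cells, 2500/well, 4 hr pre-incubation; compound titration, 15 conc.; CITCO 50 nM final; 23 hr, 37 C/5% CO2; CellTiter-Fluor, fluorescence intensity.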

Assay [6] concerns the target Nuclear receptor subfamily 1 group I member 3 (Homo sapiens) (UniProt Q14994). Description: qHTS assay to identify small molecule antagonists of the constitutive androstane receptor (CAR) signaling pathway (AID 1224838).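 Also: HepG2 cells stably expressing hCAR with CYP2B6 luciferase reporter stimulated by CITCO; nearly all actives have a fitted effect of over 40% in size.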 The method in brief:
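HepG2-CYP2B6-hCAR cells; 4 h pre-incubation; cpd (15 conc) + CITCO 50 nM final; 24 h, 37 C/5% CO2; ONE-Glo, luminescence.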

Assay [7] is described as follows: qHTS assay to identify small molecule antagonists of the estrogen related receptor signaling pathway with the pleiotropic PPARgamma coactivator (PGC) from Tox21 10K library - cell viability counter screen (AID 1224840; active = well fitted cell-killing curve with a large enough effect in the repeat runs, not every such curve was filed as active; also: nearly all actives have a fitted effect of over 40% in size; also: potency is read from the fitted curve at half-maximal effect). An outline of the steps:
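PGC/ERR cells, 2,000/well; 6 h pre-incubation 37 C/5% CO2; cpd in DMSO via pin tool; 17.5 h 37 C; CellTiter-Fluor, 30 min; fluorescence.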

A short description of assay [8]: qHTS assay to identify small molecule antagonists of the estrogen related receptor signaling pathway with the pleiotropic PPARgamma coactivator (PGC) from Tox21 10K library (AID 1224841; call rule not given here; also: actives are mostly falling curves and most rising ones were filed inactive; nearly all actives have a fitted effect of over 50% in size; also: potency is read from the fitted curve at half-maximal effect). The method in brief: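 PGC/ERR cell line, 2,000 cells/well; 6 h pre-incubation 37 C/5% CO2; compounds (DMSO) pinned in; 18 h, 37 C; One-Glo, 30 min RT; luminescence.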
Assay [9] is described as follows: qHTS assay to identify small molecule agonists of the estrogen related receptor signaling pathway with the pleiotropic PPARgamma coactivator (PGC) from Tox21 10K library (AID 1224842). Also: nearly all actives have a fitted effect of over 15% in size. An outline of the steps:
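PGC/ERR reporter cells (NTP line) were seeded 2,000 per well, rested 6 h at 37 C/5% CO2, then pin-dosed with compounds in DMSO for 18 h at 37 C; luciferase read by One-Glo luminescence after 30 min at room temperature.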

Assay [10] is described as follows: qHTS assay to identify small molecule antagonists of the retinoic acid receptor (RAR) signaling pathway (AID 1159552; also: nearly all actives have a fitted effect of over 50% in size). The method in brief:
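C3RL4 RARE-luc cells, overnight plating; retinol 1 uM final added right after compound; 6 hr 37 C; luciferase read at 30 min RT.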

The nature of assay [11]: qHTS assay to identify small molecule agonists of the retinoic acid receptor (RAR) signaling pathway (AID 1159553). The conditions noted are these: C3RL4 RARE luciferase reporter, agonist, 6 h; activation: at 73.3 µM (top of the series) unless noted. An outline of the steps:
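Luminescence from a RARE-driven luciferase reporter in C3RL4 cells served as the read-out, measured after 30 min with detection reagent at room temperature. Compounds in DMSO were applied for 6 hr at 37 C following overnight seeding.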

The target in assay [12] is Thyrotropin receptor (Homo sapiens) (UniProt P16473). Description: qHTS assay to identify small molecule agonists of the thyroid stimulating hormone receptor (TSHR) signaling pathway (AID 1224843; calls by dose curve; also: nearly all actives have a fitted effect of over 45% in size; also: potency is read from the fitted curve at half-maximal effect). The method in brief:
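TSHR-expressing HEK293 cells (800 per well) were exposed to compounds for 30 min at room temperature. cAMP was then detected by HTRF competition with cAMP-d2 and anti-cAMP cryptate, read after 1 h at room temperature. Fifteen concentrations, triplicate.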

A short description of assay [13]: qHTS assay to identify small molecule antagonists of the estrogen related receptor (ERR) signaling pathway from Tox21 library - cell viability counter screen (AID 1224834). Also: nearly all actives have a fitted effect of over 30% in size. Also: potency is read from the fitted curve at half-maximal effect. An outline of the steps:
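Fluorescence from CellTiter-Fluor gives the viability read-out, taken 30 min after reagent addition. Before that, ERR cells seeded 6 h earlier were incubated with compounds for 17.5 h at 37 C.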

Assay [14] addresses Nuclear receptor subfamily 1 group I member 3 (Homo sapiens) (UniProt Q14994). Briefly: qHTS assay to identify small molecule agonists of the constitutive androstane receptor (CAR) signaling pathway (AID 1224839).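 Also: HepG2 cells stably carrying human CAR and a CYP2B6 luciferase reporter; nearly all actives have a fitted effect of over 15% in size.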 The method in brief: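 Double-stable HepG2 cells (hCAR, CYP2B6-2.2kb) seeded 4 h before compound addition. Exposure 24 h with 0.75 uM PK11195 final. Luciferase detected by ONE-Glo.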

Assay [15] can be described thus: qHTS assay to identify small molecule antagonists of the estrogen related receptor (ERR) signaling pathway - cell viability counter screen (AID 1224818).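 Also: viability measured after 17.5 h of compound exposure.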 An outline of the steps:
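Multiplexed counter screen to separate cytotoxic compounds from true ERR modulators. ERR cells received DMSO-dissolved compounds after a 6 h pre-incubation, were exposed 17.5 h at 37 C, then assayed with CellTiter-Fluor fluorescence.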

Assay [16] is described as follows: qHTS assay to identify small molecule antagonists of the estrogen related receptor signaling pathway with the pleiotropic PPARgamma coactivator (PGC) cell viability counter screen (AID 1224822). An outline of the steps:
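Cells: PGC/ERR, 2,000/well, 1536-well format. Pre-incubation 6 h, 37 C/5% CO2. Compound exposure 17.5 h, 37 C. Detection: CellTiter-Fluor, 30 min, fluorescence.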

Assay [17] in a line: qHTS assay to identify small molecule agonists of the estrogen related receptor (ERR) signaling pathway (AID 1224820). An outline of the steps: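 Quantitative HTS of the LOPAC library used NTP ERR reporter cells treated 18 h at 37 C. Signal is luminescence after One-Glo addition and a 30 min room-temperature incubation.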
The test system of assay [18] is estrogen-related receptor alpha (ERRalpha) with PGC-1alpha coactivator, human. Briefly: qHTS assay to identify small molecule antagonists of the estrogen related receptor signaling pathway with the pleiotropic PPARgamma coactivator (PGC) (AID 1224821; calls by dose curve;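 also: lower luminescence signal means antagonism of PGC/ERR signalling; nearly all actives have a fitted effect of over 50% in size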). An outline of the steps:
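Quantitative HTS for antagonism: PGC/ERR cells received compounds after 6 h attachment and were incubated 18 h at 37 C, with luminescence (One-Glo) as the endpoint.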

A short description of assay [19]: qHTS assay to identify small molecule agonists of the estrogen related receptor signaling pathway with the pleiotropic PPARgamma coactivator (PGC) (AID 1224823). The method in brief:
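Cell-based luciferase assay in the NTP-supplied PGC/ERR line, 2,000 cells/well; 18 h compound exposure at 37 C, luminescence after One-Glo.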

Values joined by “and” are separate entries in the source; they are usually repeats but may differ in a detail not shown here. Equal values may be shown once. Results filed as inconclusive are left out. More than one record can exist for a structure, and the calls need not agree. Active and inactive are the calls of the source. Unless noted, calls follow the shape of the dose curve; as a rule, active = well fitted curve in the direction sought with a large enough effect in the repeat runs; inconclusive = weak or mixed curves; inactive = no such curve, though single readings can be large; an effect the other way counts as inactive or inconclusive.

Chain of Thyrotropin receptor (Homo sapiens) (P16473 whole entry, looked up): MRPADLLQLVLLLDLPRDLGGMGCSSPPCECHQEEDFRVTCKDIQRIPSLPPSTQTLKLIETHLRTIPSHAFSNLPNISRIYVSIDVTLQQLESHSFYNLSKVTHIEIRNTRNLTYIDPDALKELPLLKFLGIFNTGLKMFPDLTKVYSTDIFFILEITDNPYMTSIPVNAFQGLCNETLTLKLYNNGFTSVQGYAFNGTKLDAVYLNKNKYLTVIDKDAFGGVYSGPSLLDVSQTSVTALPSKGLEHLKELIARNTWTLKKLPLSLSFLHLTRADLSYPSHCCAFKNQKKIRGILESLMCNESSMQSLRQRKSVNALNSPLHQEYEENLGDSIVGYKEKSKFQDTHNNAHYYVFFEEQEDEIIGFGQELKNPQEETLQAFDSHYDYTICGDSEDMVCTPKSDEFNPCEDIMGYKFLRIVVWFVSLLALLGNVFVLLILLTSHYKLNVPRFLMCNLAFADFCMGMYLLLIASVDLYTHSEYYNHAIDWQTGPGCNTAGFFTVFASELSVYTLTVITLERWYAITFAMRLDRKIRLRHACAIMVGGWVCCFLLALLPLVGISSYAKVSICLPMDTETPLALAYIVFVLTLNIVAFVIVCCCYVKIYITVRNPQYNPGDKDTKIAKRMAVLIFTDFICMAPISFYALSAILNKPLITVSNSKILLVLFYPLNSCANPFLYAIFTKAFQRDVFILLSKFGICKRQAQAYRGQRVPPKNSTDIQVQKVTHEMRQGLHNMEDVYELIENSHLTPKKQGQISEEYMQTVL
Chain of Nuclear receptor subfamily 1 group I member 3 (Homo sapiens) (Q14994 whole entry, looked up): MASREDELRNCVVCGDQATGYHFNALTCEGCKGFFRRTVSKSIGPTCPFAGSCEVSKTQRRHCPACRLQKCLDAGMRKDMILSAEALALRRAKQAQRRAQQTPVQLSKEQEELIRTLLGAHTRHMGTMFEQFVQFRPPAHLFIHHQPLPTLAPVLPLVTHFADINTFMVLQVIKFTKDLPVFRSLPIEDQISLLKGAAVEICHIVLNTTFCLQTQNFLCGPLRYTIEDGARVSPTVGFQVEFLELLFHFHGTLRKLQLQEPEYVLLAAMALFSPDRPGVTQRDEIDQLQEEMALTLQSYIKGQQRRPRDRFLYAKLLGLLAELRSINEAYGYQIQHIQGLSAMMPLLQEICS
Chain of Luciferin 4-monooxygenase (Photinus pyralis) (P08659 whole entry, looked up): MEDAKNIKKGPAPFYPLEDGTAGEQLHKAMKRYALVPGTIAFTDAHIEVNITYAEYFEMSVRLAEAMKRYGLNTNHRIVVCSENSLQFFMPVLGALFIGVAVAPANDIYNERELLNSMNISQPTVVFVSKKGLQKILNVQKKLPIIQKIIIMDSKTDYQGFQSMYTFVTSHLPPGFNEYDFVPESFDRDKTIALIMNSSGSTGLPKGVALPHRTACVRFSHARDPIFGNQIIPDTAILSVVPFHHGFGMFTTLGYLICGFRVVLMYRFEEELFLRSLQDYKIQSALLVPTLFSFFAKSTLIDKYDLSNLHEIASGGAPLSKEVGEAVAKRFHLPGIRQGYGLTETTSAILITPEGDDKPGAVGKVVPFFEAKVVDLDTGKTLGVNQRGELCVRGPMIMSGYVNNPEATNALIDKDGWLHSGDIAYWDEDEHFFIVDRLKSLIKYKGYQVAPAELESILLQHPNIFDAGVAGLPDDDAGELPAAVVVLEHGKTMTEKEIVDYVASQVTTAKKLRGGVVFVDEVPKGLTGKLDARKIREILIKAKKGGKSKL

In the case of `CC1(C)OC(=O)NC1=O`, the Potency result in assay [1], in assay [2], in assay [3], in assay [4], in [5] and in assay [6] was “inactive” throughout. In addition, the Potency result in assay [7], in assay [8] and in assay [9] was “inactive” throughout.
As to `Nc1ccc(O)c(N)c1`, the Potency result in [1], in [10], in assay [11], in assay [4], in assay [5] and in assay [6] was “inactive” each time. Also, the Potency result in assay [7] and in [9] was “inactive” each time. Also, the Potency in [8] was 304 nM (active) and inactive; in assay [12], 54.1 µM (active).
As to `CCCN1C=CN(C)C1`, the Potency entry in assay [1], in assay [2], in assay [13], in assay [3], in [4] and in assay [5] was “inactive” each time. Besides, the Potency entry in assay [6], in [14], in [7] and in [12] was “inactive” in each case.
In the case of `O=C(CCCN1CCC(O)(c2ccc(Cl)cc2)CC1)c1ccc(F)cc1`, the Potency was 27.5 µM (active) and inactive in assay [1]; 61.1 µM (active) and inactive in [13]; 61.1 µM (active) in assay [4]; 54.5 µM (active) and inactive in assay [7]. In addition, the Potency result in assay [2] and in [12] was “inactive” throughout. The compound was called inactive in assay [15] and in assay [16].
With `[Na+]`, the Potency result in assay [1], in [2], in [13], in assay [3], in assay [4] and in assay [5] was “inactive” throughout. In addition, the Potency entry in [6] and in assay [7] was “inactive” in each case.
As for `CN(C)CCCN1c2ccccc2Sc2ccc(Cl)cc21`, the Potency in assay [1] was 43.6 µM (active); in assay [4] it was 48.6 µM (active); in assay [7] it was 48.6 µM (active) and 26.6 µM (active). The Potency result in [2], in assay [14], in assay [8] and in [9] was “inactive” in each case. For the same compound, the compound was called inactive in assay [17], in [18] and in assay [19].
As to `CCCCCC=O`, the Potency entry in assay [1], in assay [2], in assay [3], in assay [4], in [5] and in assay [6] was “inactive” in each case. Moreover, the Potency result in assay [14], in [7], in [8], in assay [9] and in [12] was “inactive” throughout.
`COC(=O)c1ccc(C)cc1`: the Potency entry in assay [1], in assay [2], in assay [3], in assay [4], in assay [5] and in assay [6] was “inactive” in each case. For the same compound, the Potency entry in assay [7] and in assay [12] was “inactive” in each case.
With `CCC/C=C/C=O`, the Potency result in assay [1], in assay [2], in assay [13], in [3], in [4] and in assay [6] was “inactive” throughout. In addition, in assay [7], the Potency result is “inactive”.
Regarding `CC(C)(Oc1ccc(Cl)cc1)C(=O)O`, the Potency entry in assay [1], in assay [2], in assay [13], in assay [3], in assay [4] and in assay [5] was “inactive” in each case. Besides, the Potency entry in assay [6], in assay [14] and in assay [7] was “inactive” in each case.
With `C=CN1CCCC1=O`, the Potency result in [1], in [2], in assay [3], in assay [4], in [5] and in assay [6] was “inactive” each time. The Potency entry in assay [7] was “inactive”.
